# PubChem BioAssay (NCI)
# This is part of a sample that, as a whole, favours compounds with a hit. Of some 83,000 tested, about 20% had one in any assay.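 In brief: 96-well plates, 48 h treatment, single concentration, percent growth endpoint.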 A number with no mark means an inactive call. Activity calls are given as the source filed them. Rule for the calls: active = growth percent below 10; inactive = the rest.
# System: COLO 205 colon
# Assay: NCI-60 one-dose screen, 48 h (100 = growth as untreated, 0 = no growth, -100 = all killed)
# Conditions: 10 µM unless noted
row,Compound,growth
1,CCNCCCn1c2c(c3ccc(F)cc3c1=O)C(=O)c1cc(OC)cnc1-2,-32% (active)
2,CN(C)CCCN=c1cc2c(=O)n(CCCN(C)C)c(=O)c3c(NCCCN(C)C)cc4c(O)n(CCCN(C)C)c(=O)c1c4c3-2,-56.6% (active)
3,O=C(NN1C(=O)c2cc(C(=O)O)c(C(=O)O)cc2C1=O)c1ccncc1,105%
4,COc1ccc2c(c1)sc1nc(-c3ccc(Br)cc3)cn12,129%
5,O=C(CNC(=O)c1cccc2ccccc12)Nc1ccccc1Oc1cccc(O)c1,33.8% [5 µM]
6,NC(=N\N=C/Cc1ccccc1)/C(N)=N\N=C\Cc1ccccc1,117%
7,COc1cccc(/C=N/Nc2nc3ccccc3s2)c1OC,71.6%
8,COC(=O)c1cc2c(/C=C3/NC(=S)NC3=O)coc2n1C,97.7%
9,Cc1cc(=O)oc2cc(OCCn3c(C)nn(-c4ccc(Cl)cc4)c3=O)ccc12,10.6%
10,Cn1c(N2N=C(c3ccc(Cl)cc3)CC2c2ccccc2)nc(-c2ccccc2)c(C#N)c1=O (stereo not drawn),99.4%
11,Nc1ccc(N=Nc2ccccc2)cc1[N+](=O)[O-],95%
12,CCN(CC)CCCCCCCNc1c2ccc(Cl)cc2nc2ccc(OC)cc12,-92.5% (active)
13,Cc1sc2nc(NCc3ccccc3)[nH]c(=O)c2c1C,34.7%
14,COc1ccc(C(=O)/C=C/c2cccc(Nc3ccnc4cc(Cl)ccc34)c2)cc1,45.1%
15,CC(=O)N1N=C(c2ccc(Nc3nc(NCCO)nc(NCCO)n3)cc2)CC1c1ccc(Cl)cc1 (stereo not drawn),102%
16,Cc1csc(C#Cc2cncc(O)c2)n1,105%
17,CCOC(=O)C1C(=O)NC(C(=O)OCC)(C(=O)OCC)C1CC (stereo not drawn),114%
18,C=C1CCC2C3(C)COC(c4ccccc4)OC3CCC2(C)C1C/C=C1/C(=O)OCC1OC(C)=O (stereo not drawn),103%
19,COc1cc(/C=C/C(=O)C(C(=O)/C=C/c2ccc(OC(=O)CCNc3nnc(C)s3)c(OC)c2)C(=O)CCNc2nnc(C)s2)ccc1OC(=O)CCNc1nnc(C)s1,-26.3% (active)

row,Compound,growth
1,Nc1nc(Nc2ccccc2SSc2ccccc2Nc2nc(N)nc(C(Cl)(Cl)Cl)n2)nc(C(Cl)(Cl)Cl)n1,114%
2,COC(=O)C1=CCC(n2cnc3c(N)ncnc32)O1 (stereo not drawn),103%
3,c1ccc(-c2oc(-c3ccccc3)c3ccccc23)cc1,105%
4,COc1ccc(CCN2C(=O)CCC3=C2CCCC3=O)cc1OC,88.6%
5,CCCCCc1c(C)[nH]c(/C=C2\N=C(c3ccc[nH]3)C=C2Oc2ccc(Cl)cc2)c1C,-85.5% [100 µM] (active)
6,O=C1Nc2ccc(Cl)cc2[C@@](C#CC2CC2)(C(F)(F)F)O1,127%
7,CC(=O)N1N=C(c2ccc(C(F)(F)F)cc2)CC1c1ccc2c(c1)OCO2 (stereo not drawn),100%
8,O=C(CN1CCN(c2ccc(Cl)cc2)CC1)N1CCN(c2nnc(-c3ccccc3)c(-c3ccccc3)n2)CC1,33%
9,NC(=O)NC1(C(=O)O)CCCC1,107%
10,Cc1ccc(C(=O)Cc2ccccc2)c(O)c1,109%
11,CCOC(=O)c1cc2oc(/C=C/c3cc(=O)c4cc(Cl)ccc4o3)cc2[nH]1,93.9%
12,O=c1ncc(-c2ccc(C(F)(F)F)cc2)c(NC2CCCCCC2)[nH]1,46.2%
13,CCOc1nc(-c2ccco2)n2nc(-c3ccco3)cc2n1,131%
14,O=C(N/N=C/c1cccc(O)c1)c1ccc(C(F)(F)F)nc1Nc1cccc(C(F)(F)F)c1,-0.875% (active)
15,CC(C)CNc1nc(N=[N+]=[N-])nc(NCC(C)C)n1,99.2% [100 µM]
16,COc1ccc2c3c(ccc2c1)C(=O)/C(=C\O)CC3,105%
17,O=C(NC1CCS(=O)(=O)C1)c1ccc(C(=O)c2ccccc2)cc1 (stereo not drawn),102%
18,COc1ccc2cc(-c3nc4ccccc4[nH]3)c(=O)oc2c1,119%
19,Cc1ccc(S(=O)(=O)N2CCN(C(=O)CSc3nc4ccc(C)cc4[nH]3)CC2)cc1,143%
